# For part of these data: Results with a measured potency or affinity are listed apart.
# Columns and labels:
# Staphylococcus aureus = test: Antibacterial activity against Staphylococcus aureus MRSA ATCC 43300 (CO-ADD:GP_020); MIC in CAMBH media using NBS plates, by Resazurin F(560/590); assay type: functional; settings: Concentration 20 uM, ASSAY_TEST Inhibition of Bacterial Growth, detection method Resazurin, Fluorescence (ex560/em590), MEDIA CAMHB, plate type 384well, CORNING #3640, time 18 hr
# Acinetobacter baumannii = test: Antibacterial activity against Acinetobacter baumannii ATCC 19606 (CO-ADD:GN_034); MIC in CAMBH media using NBS plates, by Resazurin F(560/590); assay type: functional; settings: Concentration 20 uM, ASSAY_TEST Inhibition of Bacterial Growth, detection method Resazurin, Fluorescence (ex560/em590), MEDIA CAMHB, plate type 384well, CORNING #3640, time 18 hr
# Escherichia coli = test: Antibacterial activity against Escherichia coli ATCC 25922 (CO-ADD:GN_001); MIC in CAMBH media using NBS plates, by Resazurin F(560/590); assay type: functional; settings: Concentration 20 uM, ASSAY_TEST Inhibition of Bacterial Growth, detection method Resazurin, Fluorescence (ex560/em590), MEDIA CAMHB, plate type 384well, CORNING #3640, time 18 hr
# Klebsiella pneumoniae = settings: Concentration 20 uM; ASSAY_TEST Inhibition of Bacterial Growth; detection method Absorption (OD600); MEDIA CAMHB; plate type 384well; NBS; CORNING #3640; time 18 hr
# Candida albicans = settings: 20 µM
# Cryptococcus neoformans = settings: Concentration 20 uM; ASSAY_TEST Inhibition of Fungal Growth; detection method Resazurin; Absorption (OD600-OD570); plate type 384well; NBS; CORNING #3640
Compound,Inhibition (Staphylococcus aureus) [%],Inhibition (Acinetobacter baumannii) [%],Inhibition (Escherichia coli) [%],Inhibition (Klebsiella pneumoniae) [%],Inhibition (Candida albicans) [%],Inhibition (Cryptococcus neoformans) [%]
C[C@H]1[C@H](C)N1CC(O)Cn1ccnc1[N+](=O)[O-] (stereo partly specified),3.93,7.84,-2.75,19.25,3.06,-3.91
O=C1/C(=C\c2ccccc2)C2OCC=C3CN4CCC56c7ccccc7N1C5C2C3CC46 (stereo unspecified),33.46,-0.22,16.65,12.64,-0.43,-4.36
Cn1cc(C=O)c2nccnc21,0.99,-3.72,-9.44,3.85,1.67,2.98
c1ccc(C2NCCc3[nH]cnc32)cc1 (stereo unspecified),1.04,-8.45,-9.57,10.31,0.7,13.69
c1cnc2c(c1)ccc1ncccc12,9.5,-5.64,9.97,12.45,0.86,-4.19
CC1=CC(O)C(O)C2(C)C1CC1OC(=O)C(O)C3C(C)C(O)C4(O)OCC13C42 (stereo unspecified),9.24,4.24,-0.01,12.12,-0.21,-7.24
C=CCN1CC[C@]23c4c5ccc(O)c4O[C@H]2C(=O)CC[C@@]3(O)[C@H]1C5 [NALOXONE],11.42,-13,1.67,,,
CCN(CC)c1ccc(C=C2C(=O)NC(=S)NC2=O)cc1,-20.45,-4.05,-18.35,3.93,19.4,12.5
COc1c(OP2(=S)OCC(C)(C)CO2)cnn(C2CCCCC2)c1=O,22.66,-7.99,17.33,10.42,-1.61,-6

# Reference: ChEMBL document CHEMBL4296182, “CO-ADD screening of NIH NCI Diversity Set V”
